PubChem BioAssay (NCI)
Values joined by “and” are separate entries in the source; they are usually repeats but may differ in a detail not shown here. Identical values can stand only once. The panel holds about 83,000 compounds, 20% with a hit somewhere; the sample as a whole holds those more often.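 Method: cells in 96-well plates; compound added at one concentration; 48 h incubation; percent growth measured; values under 10 scored active.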 Unmarked numbers belong to inactive results. Active and inactive are the calls of the source.

What follows are molecules tested on TK-10 renal (assay: NCI-60 one-dose screen, 48 h (100 = growth as untreated, 0 = no growth, -100 = all killed)). Settings: 10 µM.
Experimental: Growth inhibition of the TK-10 human tumor cell line is measured as a screen for anti-cancer activity. Cells are grown in 96 well plates and exposed to the test compound for 48 hours. Compounds are tested at a single concentration, which is 10^-5 M for most compounds. The reported endpoint is percent growth (GI% or GIPRCNT), where numbers from 0 - 100% represent growth inhibition, and numbers from -100% - 0 represent cell death. For example, a value of 40 represents 60% growth inhibition. A value of 0 means no net growth occurred over the course of the experiment. A value of -40 indicates 40% of cells at the beginning of the experiment died by the end of the experiment. A value of -100 means all cells are dead at the end of the experiment.
NCI-60 Human Tumor Cell Lines Screen was performed using the standard one-dose NCI protocol, which is described in more detail at https://dtp.cancer.gov/discovery_development/nci-60/default.htm.
Compounds with GIPRCNT values below 10 were considered active. Activity score was based on GIPRCNT using the following formula: […]
Score is 0 for GIPRCNT values of 100 or above, 50 for GIPRCNT values of 0, and 100 for GIPRCNT values of -100.

**Q.** How did the growth turn out when `Cc1cc(O)c2cc3c(O)c(O)ccc3cc2c1` was run?
**A.** 115%

Same assay, conditions: 10 µM unless noted

**Q.** With `CNC(=O)c1c(NC(=O)c2cccc(C(F)(F)F)c2)sc2c1CCC(=O)C2` as the molecule, how does the growth read?
**A.** 32.1%

**Q.** Which growth does the source give for `CCN(CC)c1ccc(/C=C2/NC(=O)NC2=O)cc1` here?
**A.** 49.5%

**Q.** `CC(C)(C)OC(=O)N1CCCN(CCNc2nccc(-c3c(-c4cccc(O)c4)nc4sccn34)n2)S1(=O)=O` was tested. Which growth did it give?
**A.** 121%

**Q.** Which growth does the source give for `Cc1cc(N)cc(C)c1-c1c(Br)cc(N)cc1Br` here?
**A.** 22.3%

**Q.** How did the growth turn out when `CCSCC1CC(O)(c2ccccc2)C(c2ccccc2)C(c2ccc(F)cc2)O1` (stereo not given) was run?
**A.** -15.4% (active)

**Q.** Which growth does the source give for `CN1C(=O)NC(Cc2c[nH]c3c(Cl)cccc23)C1=O` (stereo not given) here?
**A.** 147%

**Q.** For `Cc1ccc(OC2=C(C#N)C(=N)N3C(=NN2)Sc2c(C)ccc(C)c23)cc1`, which growth is on record?
**A.** 129%

**Q.** For `NS(=O)(=O)c1ccc(CCn2c(SCC(=O)N/N=C/c3cccnc3)nc3ccccc3c2=O)cc1`, which growth is on record?
**A.** 109%

**Q.** Which growth does the source give for `O=C(N/N=C\c1cc(Br)ccc1O)c1ccncc1` here?
**A.** 43.7%

**Q.** Which growth does the source give for `Nc1cc(C(=O)O)cc(C(=O)O)c1` here?
**A.** 101%

**Q.** Which growth does the source give for `COc1ccc(Cl)cc1Nc1nc(C(F)(F)F)ccc1C(=O)NN` here?
**A.** 26.1%

**Q.** How did the growth turn out when `COc1cc2c(=O)n(CCCN(C)C)c3c4cc[nH]c4ncc3c2cc1OC` was run?
**A.** 53.7%

**Q.** How did the growth turn out when `Cc1ccc2c(C)c3c(ccc4ccccc43)c[n+]2c1` was run?
**A.** 111%

**Q.** For `COc1cc(NCCC2CCCCN2)c2ncccc2c1OC` (stereo not given), which growth is on record?
**A.** 104%

**Q.** How did the growth turn out when `COc1ccc2nc3ccccc3c(NCc3ccc(C)cc3)c2c1` was run?
**A.** 47%

**Q.** For `COC(=O)C(Br)(C(=O)OC)C(Br)C(Br)C(Br)c1ccccc1` (stereo not given), which growth is on record?
**A.** -45.2% (active)

**Q.** With `CC(SC(C)C(=O)N/N=C/c1cccc(Cl)c1)C(=O)N/N=C\c1cccc(Cl)c1` (stereo not given) as the molecule, how does the growth read?
**A.** 105%

**Q.** Which growth does the source give for `CN1CCC2(CC1)N=C(SCC(=O)Nc1cnc3ccccc3c1)C(c1ccc(Br)cc1)=N2` here?
**A.** 30.1%

**Q.** `O=C(CCl)Nc1ccc2c(c1)C(=O)c1ccccc1C2=O` was tested. Which growth did it give?
**A.** -27.9% (active)

**Q.** For `COc1ccc(/C=C(\C#N)c2cc(OC)c(OC)c(OC)c2)cc1`, which growth is on record?
**A.** 74.1%

**Q.** `Nc1c(C(=O)C[C@@H](N)CO)ccc2c1C(=O)CCO2` was tested. Which growth did it give?
**A.** 71.4%

**Q.** With `Clc1ccc(-c2cnc3nonc3n2)s1` as the molecule, how does the growth read?
**A.** 103%

**Q.** Which growth does the source give for `O=C1C=CN2C(=O)CC=CC2[C@@H]1O` (stereo not given in full) here?
**A.** 118%

**Q.** For `COC(=O)c1ccc2c(c1)nc(-c1ccc(Cl)cc1)n2-c1cc(C(C)(C)C)[nH]n1`, which growth is on record?
**A.** 86.6%

**Q.** With `COc1cccc(C2C(C#N)=C(N)Oc3cc4c(cc32)OCO4)c1` (stereo not given) as the molecule, how does the growth read?
**A.** 80%

**Q.** `Cc1cccc(N=NC(=S)NNc2cccc(C)c2)c1` was tested. Which growth did it give?
**A.** 136%

**Q.** How did the growth turn out when `COc1ccc(CC2c3cc(OC)c(OC)cc3CC[N+]2(C)CCC(=O)OCCCCCOC(=O)CC[N+]2(C)CCc3cc(OC)c(OC)cc3C2Cc2ccc(OC)c(OC)c2)cc1OC` (stereo not given) was run?
**A.** 124%

**Q.** For `CCOC(=O)C(Cc1ccccc1)n1c(O)c(/C=N/c2ncc(Cc3ccc(Cl)cc3Cl)s2)sc1=S` (stereo not given), which growth is on record?
**A.** 2.28% (active)

**Q.** How did the growth turn out when `CCN(CC)c1ccc(/C=N/N=C(N)N)cc1` was run?
**A.** 63.4%

**Q.** Which growth does the source give for `NC(N)=N/N=C/c1cccc(Cl)c1Cl` here?
**A.** 88%

**Q.** With `CCN(CC)CCCC(C)Nc1ccnc2ccc(Oc3ccccc3)cc12` (stereo not given) as the molecule, how does the growth read?
**A.** 93.5%

**Q.** For `O=C1OC(/C=C/c2ccccc2)=NC/1=C/c1ccccc1[N+](=O)[O-]`, which growth is on record?
**A.** 115%

**Q.** For `Cc1ccncc1NC=O`, which growth is on record?
**A.** 102%

**Q.** `CC(=O)O[C@H]1CC[C@]2(C)[C@H]3CC=C4[C@@H]5CC(C)(C)CC[C@]5(C(=O)OCC(COC(=O)C(Cl)Cl)(COC(=O)C(Cl)Cl)NC(=O)C(Cl)Cl)CC[C@@]4(C)[C@]3(C)CC[C@H]2C1(C)C` was tested. Which growth did it give?
**A.** 78.1%

**Q.** Which growth does the source give for `Clc1ccc(-c2cnc3c(-c4ccnc(N5CCNCC5)c4)cnn3c2)cc1` here?
**A.** 1.85% (active)

**Q.** `COc1ncnc2[nH]cc(CN3CCN(c4ccc(F)cc4)CC3)c12` was tested. Which growth did it give?
**A.** 90.1%

**Q.** Which growth does the source give for `C[Si](C)(C)C(c1ccccc1)c1ccccc1` here?
**A.** 108%

**Q.** With `C[C@H](NC(=O)c1snnc1C1CC1)c1c(F)cccc1Cl` as the molecule, how does the growth read?
**A.** 129%

Same assay, conditions: 100 µM

**Q.** For `Cc1cc(O)c2cc3c(O)c(O)ccc3cc2c1`, which growth is on record?
**A.** -14.3% (active) and -64.8% (active)
